For 23 compounds, Potency, activity, negative = inhibition and activity change, negative = inhibition results are on record in PubChem BioAssay (NCATS).

The nature of test [1]: qHTS for Inhibitors of Plasmodium falciparum (DD2) proliferation (AID 504314). Further: potency means the concentration at half of the fitted maximal effect.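 On activity, negative = inhibition: parasite DNA measured by SYBR Green fluorescence after red cell lysis; plate controls were DMSO vehicle for no effect and artemisinin wells for full effect.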 The method, boiled down: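 Erythrocytes infected with P. falciparum Dd2 (0.3% parasitemia, 2.5% hematocrit) exposed to compound 72 h at 37C, 5% CO2. Parasite DNA quantified by SYBR Green fluorescence after saponin/Triton lysis overnight; normalized to 0.29 uM artemisinin and DMSO.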
Test [2] can be described thus: qHTS for Inhibitors of Plasmodium falciparum (GB4) proliferation (AID 504315). Further: nearly all actives have a fitted effect of over 50% in size. Further: potency means the concentration at half of the fitted maximal effect.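 On activity change, negative = inhibition: 0% = DMSO vehicle and -100% = 0.29 µM artemisinin control.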 The method, boiled down: (§1)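 Erythrocytes infected with P. falciparum line (0.3% parasitemia, 2.5% hematocrit final) incubated with compounds 72 h at 37 °C, 5% CO2; SYBR Green lysis buffer added, fluorescence read next day. Normalized to 0.29 uM artemisinin and DMSO.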
Test [3] is described as follows: qHTS for Inhibitors of Plasmodium falciparum (7G8) proliferation (AID 504316). Further: nearly all actives have a fitted effect of over 65% in size. Further: potency means the concentration at half of the fitted maximal effect.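 On activity change, negative = inhibition: series mostly up to about 6.7 µM; 0% = DMSO vehicle and -100% = 0.29 µM artemisinin full kill.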 The gist of the method:
as §1
On the technique in general: Quantitative high-throughput screening tests each substance at several concentrations.

Test [4] is described as follows: qHTS for Inhibitors of Plasmodium falciparum (HB3) proliferation (AID 504318). Further: nearly all actives have a fitted effect of over 60% in size. Further: potency means the concentration at half of the fitted maximal effect.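 On activity change, negative = inhibition: 0% = DMSO vehicle and -100% = artemisinin control.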 The method, boiled down:
as §1

Test [5] can be described thus: qHTS for Inhibitors of Plasmodium falciparum (CP250) proliferation (AID 504320). Further: potency means the concentration at half of the fitted maximal effect.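 On activity change, negative = inhibition: plate controls were DMSO vehicle for no effect and 0.29 µM artemisinin control for full effect.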 The gist of the method:
as §1

Test [6] concerns the target Atrial natriuretic peptide receptor 1 (Homo sapiens) (UniProt P16066). Description: Natriuretic polypeptide receptor (hNpr1) antagonism - Pilot CMLD screen (AID 1347052; calls by dose curve;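 further: HEK293 cells with hNpr1 stimulated by hNppA peptide at 0.1 nM; cGMP level read as GloSensor luciferase luminescence after agonist stimulation; series mostly up to about 9.2 µM; on the % scale 0 is the no-effect control and ±100 the full control effect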).
The target in test [7] is Cytochrome P450 2C9 (Homo sapiens) (UniProt P11712). Briefly: qHTS Assay for Inhibitors and Substrates of Cytochrome P450 2C9 (AID 883). Further: on the % scale 0 is the no-effect control and ±100 the full control effect; nearly all actives have a fitted effect of over 60% in size. The gist of the method: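 Luminescent read-out of deoxyluciferin hydroxylation, normalized to 57uM sulphaphenazole (AC100). Reaction: 10nM enzyme, 100uM Luciferin-H (equal to KM), 25mM KPO4, 10 min compound preincubation, then 60 min with NADPH regeneration, both at 37C.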

The target in test [8] is Cytochrome P450 3A4 (Homo sapiens) (UniProt P08684). Description: qHTS Assay for Inhibitors and Substrates of Cytochrome P450 3A4 (AID 884). Further: series mostly up to about 57 µM; on the % scale 0 is the no-effect control and ±100 the full control effect; nearly all actives have a fitted effect of over 50% in size. The method, boiled down:
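20 nM human CYP3A4 with 25 uM Luciferin-PPXE (at KM) in 200 mM KPO4, preincubated 10 min with compound; NADPH regeneration started a 60 min RT reaction. Luciferin detected by luminescence, normalized to 57 uM ketoconazole as full inhibition.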

The target in test [9] is Cytochrome P450 2D6 (Homo sapiens) (UniProt P10635). Briefly: qHTS Assay for Inhibitors and Substrates of Cytochrome P450 2D6 (AID 891).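 Further: luciferin methyl ether substrate demethylated by CYP2D6 with NADPH regeneration; on the % scale 0 is the no-effect control and ±100 the full control effect; nearly all actives have a fitted effect of over 60% in size.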 The gist of the method:
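Human CYP2D6 (5 nM) with 30 uM Luciferin-ME EGE (at Km) in 100 mM KPO4, compound preincubated 10 min, then NADPH regeneration system for 60 min at room temperature. Luciferin read by luminescence; normalized to 1.43 uM quinidine.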

The target in test [10] is Cytochrome P450 2C19 (Homo sapiens) (UniProt P33261). Description: qHTS Assay for Inhibitors and Substrates of Cytochrome P450 2C19 (AID 899). Further: on the % scale 0 is the no-effect control and ±100 the full control effect; nearly all actives have a fitted effect of over 60% in size. The method, boiled down:
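Luminescence readout of luciferin formed from 10uM Luciferin-H EGE (KM level) by 5 nM CYP2C19 in 50mM KPO4. 60 min NADPH-driven reaction at 37C after 10 min compound preincubation; data scaled to 57uM ketoconazole inhibition.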

“And” between values parts separate entries of the source, which are not always exact repeats. Equal entries are not always repeated. Records with an inconclusive call do not appear. The source holds several records for some structures; these can differ, active in one and inactive in another. The source made the active and inactive calls. Unless noted, the call rests on the fitted dose curve; in most records, active means well fitted curve in the direction sought with a large enough effect; inconclusive means small, poorly fitted or top-dose-only effect, or another doubt; inactive means no such curve, though single readings can be large; an effect the other way counts as inactive or inconclusive.

Sequence of Atrial natriuretic peptide receptor 1 (Homo sapiens) (P16066 whole entry, looked up): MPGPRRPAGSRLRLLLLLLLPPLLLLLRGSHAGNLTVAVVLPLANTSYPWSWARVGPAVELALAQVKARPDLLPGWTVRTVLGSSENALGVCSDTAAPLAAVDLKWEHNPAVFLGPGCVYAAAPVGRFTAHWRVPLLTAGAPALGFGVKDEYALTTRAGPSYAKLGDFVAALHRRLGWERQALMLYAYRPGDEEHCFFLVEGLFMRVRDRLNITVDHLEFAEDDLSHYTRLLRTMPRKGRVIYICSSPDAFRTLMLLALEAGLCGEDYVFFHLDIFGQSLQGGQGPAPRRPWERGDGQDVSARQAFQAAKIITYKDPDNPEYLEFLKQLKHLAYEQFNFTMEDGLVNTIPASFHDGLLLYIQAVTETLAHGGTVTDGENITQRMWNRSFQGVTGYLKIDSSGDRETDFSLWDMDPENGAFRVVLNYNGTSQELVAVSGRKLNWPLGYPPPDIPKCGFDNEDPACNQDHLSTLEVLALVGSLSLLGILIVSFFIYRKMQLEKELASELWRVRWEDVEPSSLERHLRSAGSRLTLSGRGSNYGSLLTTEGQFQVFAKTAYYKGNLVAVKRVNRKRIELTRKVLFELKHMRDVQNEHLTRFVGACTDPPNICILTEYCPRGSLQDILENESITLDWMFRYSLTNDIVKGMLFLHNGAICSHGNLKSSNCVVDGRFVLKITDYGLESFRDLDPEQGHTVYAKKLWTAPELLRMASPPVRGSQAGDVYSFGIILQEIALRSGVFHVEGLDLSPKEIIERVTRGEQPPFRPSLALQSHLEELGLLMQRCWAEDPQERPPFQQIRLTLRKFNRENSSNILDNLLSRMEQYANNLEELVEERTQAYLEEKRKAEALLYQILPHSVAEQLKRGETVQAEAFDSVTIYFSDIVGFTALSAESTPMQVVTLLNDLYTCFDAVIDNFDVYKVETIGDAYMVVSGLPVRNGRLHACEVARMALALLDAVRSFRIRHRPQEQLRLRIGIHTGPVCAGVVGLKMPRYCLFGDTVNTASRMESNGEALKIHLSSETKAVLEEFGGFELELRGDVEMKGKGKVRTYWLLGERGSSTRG
Sequence of Cytochrome P450 2C19 (Homo sapiens) (P33261 whole entry, looked up): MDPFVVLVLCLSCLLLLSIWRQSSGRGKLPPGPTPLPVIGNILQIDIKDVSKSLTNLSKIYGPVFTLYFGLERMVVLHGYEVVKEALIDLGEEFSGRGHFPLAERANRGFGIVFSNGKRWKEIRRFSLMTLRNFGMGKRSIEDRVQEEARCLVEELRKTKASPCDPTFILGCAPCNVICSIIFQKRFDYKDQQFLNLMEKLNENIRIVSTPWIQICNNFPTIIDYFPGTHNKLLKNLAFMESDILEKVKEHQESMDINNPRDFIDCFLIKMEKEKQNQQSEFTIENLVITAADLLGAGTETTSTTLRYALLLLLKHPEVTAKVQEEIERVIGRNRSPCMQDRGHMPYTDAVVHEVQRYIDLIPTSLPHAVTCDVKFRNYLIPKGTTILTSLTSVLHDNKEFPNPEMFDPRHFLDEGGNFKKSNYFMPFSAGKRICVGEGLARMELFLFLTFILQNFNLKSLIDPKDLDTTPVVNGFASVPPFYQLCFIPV
Sequence of Cytochrome P450 3A4 (Homo sapiens) (P08684 whole entry, looked up): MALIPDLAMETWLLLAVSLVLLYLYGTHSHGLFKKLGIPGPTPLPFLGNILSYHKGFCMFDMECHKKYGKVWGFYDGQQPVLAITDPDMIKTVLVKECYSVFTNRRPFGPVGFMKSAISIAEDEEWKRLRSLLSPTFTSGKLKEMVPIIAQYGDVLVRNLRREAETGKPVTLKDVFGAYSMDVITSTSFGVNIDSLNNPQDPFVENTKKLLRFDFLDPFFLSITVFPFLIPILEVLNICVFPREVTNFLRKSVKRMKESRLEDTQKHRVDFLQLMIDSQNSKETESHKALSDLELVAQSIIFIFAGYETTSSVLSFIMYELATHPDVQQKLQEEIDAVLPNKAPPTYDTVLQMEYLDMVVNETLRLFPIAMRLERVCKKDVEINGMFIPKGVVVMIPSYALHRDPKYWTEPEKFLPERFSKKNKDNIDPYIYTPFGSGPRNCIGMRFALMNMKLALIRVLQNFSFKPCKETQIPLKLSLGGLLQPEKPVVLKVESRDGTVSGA
Sequence of Cytochrome P450 2D6 (Homo sapiens) (P10635 whole entry, looked up): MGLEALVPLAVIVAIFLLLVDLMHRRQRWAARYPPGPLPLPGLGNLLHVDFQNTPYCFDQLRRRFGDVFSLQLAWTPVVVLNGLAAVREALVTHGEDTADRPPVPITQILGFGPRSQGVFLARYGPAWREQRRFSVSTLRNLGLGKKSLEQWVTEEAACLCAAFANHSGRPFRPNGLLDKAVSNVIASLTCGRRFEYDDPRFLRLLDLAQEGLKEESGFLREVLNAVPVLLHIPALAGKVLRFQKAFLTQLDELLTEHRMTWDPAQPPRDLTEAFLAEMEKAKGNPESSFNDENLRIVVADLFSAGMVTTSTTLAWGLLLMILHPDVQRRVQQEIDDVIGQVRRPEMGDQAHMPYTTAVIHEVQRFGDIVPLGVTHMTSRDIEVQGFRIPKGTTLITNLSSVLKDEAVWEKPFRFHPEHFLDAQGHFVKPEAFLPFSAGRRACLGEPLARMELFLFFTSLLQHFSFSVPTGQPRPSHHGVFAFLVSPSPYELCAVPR
Sequence of Cytochrome P450 2C9 (Homo sapiens) (P11712 whole entry, looked up): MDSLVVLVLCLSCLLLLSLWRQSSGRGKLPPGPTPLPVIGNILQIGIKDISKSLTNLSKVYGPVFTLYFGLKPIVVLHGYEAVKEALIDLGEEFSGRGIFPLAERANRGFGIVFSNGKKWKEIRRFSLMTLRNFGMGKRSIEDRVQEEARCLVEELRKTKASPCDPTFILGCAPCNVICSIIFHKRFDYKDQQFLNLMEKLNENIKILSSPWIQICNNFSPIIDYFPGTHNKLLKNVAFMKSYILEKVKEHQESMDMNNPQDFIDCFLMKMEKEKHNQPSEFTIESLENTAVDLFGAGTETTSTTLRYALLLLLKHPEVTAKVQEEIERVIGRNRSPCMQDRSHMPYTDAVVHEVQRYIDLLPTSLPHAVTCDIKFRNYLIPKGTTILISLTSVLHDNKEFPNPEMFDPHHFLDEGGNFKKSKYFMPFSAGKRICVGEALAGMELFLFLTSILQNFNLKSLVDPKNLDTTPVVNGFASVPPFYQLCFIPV

Turning to `c1ccc(-c2nc(-c3ccccc3)c(Nc3ccc4ccccc4c3)o2)cc1`, the Potency result in test [1], in [2], in [3], in [4], in test [5] and in test [6] was “inactive” each time.

As to `C=C(C)CCN1C(=O)NC(c2cccc(C(F)(F)F)c2)C(C(=O)OC)=C1C` (configuration not stated), the Potency entry in test [1], in test [2], in [3], in test [4], in test [5] and in test [6] was “inactive” throughout.

Regarding `C=CCOC(=O)N[C@@H](Cc1ccccc1)C(C(=O)OC)=C(C)NCc1ccccc1`, the Potency entry in test [1], in test [2], in test [3], in test [4], in [5] and in test [6] was “inactive” each time.

Take `CCC(C)CN1C(=O)NC(c2ccccc2)C(C(=O)OC)=C1C` (configuration not stated): the Potency entry in test [1], in test [2], in [3], in test [4], in test [5] and in test [6] was “inactive” throughout.

As to `CC1(OC(=O)CCc2ccccc2)C(=O)C=C2C=C(c3ccsc3)OC=C2C1=O` (configuration not stated), the Potency result in test [1], in test [2], in test [3], in [4], in test [5] and in test [6] was “inactive” in each case.

In the case of `Cc1cc2c(nc1C)CCCN2CC(O)CN1CCN(C)CC1` (configuration not stated), the Potency entry in test [1], in [2], in test [3], in test [4], in [5] and in [6] was “inactive” in each case.

As to `COC(=O)N1C(C)=Cc2ccccc2C1CC(C)=O` (configuration not stated), the activity, negative = inhibition in test [1] was -3.47% [at 1.12 µM] (inactive) and -2.49% [at 1.12 µM] (inactive). The Potency entry in test [2], in test [3], in [4], in [5] and in test [6] was “inactive” in each case.

With `O=C1OC2(CCCCC2)CC2=C1[C@H]1O[C@](c3ccsc3)(Cc3c1ccc1ccccc31)O2`, the Potency result in test [1], in test [2], in [3], in test [4], in test [5] and in test [6] was “inactive” each time.

For the compound `CCCCC1=CC2=C(c3ccco3)C(=O)C(C)(OC(=O)c3ccc(OC)cc3)C(=O)C2=CN1CCCN(CC)CC` (configuration not stated), the Potency result in test [1], in [2], in [3], in test [4], in [5] and in [6] was “inactive” in each case.

On to `COC(=O)C1=C(C)N(Cc2ccccc2)C(=NCc2cc(OC)c(OC)c(OC)c2)NC1CCc1ccccc1` (configuration not stated), for which the Potency was 1060 nM (active) in test [1]; 849 nM (active) in [2]; 1510 nM (active) in [3]; 2940 nM (active) in test [4]; 1070 nM (active) in test [5]. The Potency entry in test [6] is “inactive”.

`CCOC(=O)C1=CN(CCCc2cn(Cc3ccccc3)nn2)C(=O)NC1c1ccccc1` (configuration not stated): the Potency entry in test [1], in test [2], in [3], in [4], in [5] and in [6] was “inactive” in each case.

Consider `C=CCN1C(=O)[C@@]2(CC(C)=CC[C@@H](C)O2)c2ccccc21`, for which the Potency result in [1], in [2], in test [3], in test [4], in test [5] and in [6] was “inactive” throughout.

With `C=C=CCCN1C(=O)NC(c2ccccc2)C(C(=O)OC)=C1C` (configuration not stated), the Potency result in test [1], in test [2], in [3], in test [4], in test [5] and in test [6] was “inactive” throughout.

Turning to `COC(=O)C1=NOC2(C=C(Br)C(OC)=C(Br)C2=O)C1` (configuration not stated), the values for the activity change, negative = inhibition in test [7], in test [8] and in [9] were -4.18% [at 11.4 µM] (inactive), -15.6% [at 11.4 µM] (inactive) and -8.27% [at 11.4 µM] (inactive), respectively. Moreover, the activity, negative = inhibition in test [10] is -27.3% [at 11.4 µM] (inactive). The Potency entry in test [1], in [2], in [3], in [4], in [5] and in test [6] was “inactive” each time.

As to `CC1(OC(=O)C2CCCC2)C(=O)C=C2C=C(c3ccsc3)N(C3CC3)C=C2C1=O` (configuration not stated), the activity, negative = inhibition in test [1] was -0.441% [at 1.12 µM] (inactive). Besides, the Potency result in test [2], in test [3], in [4], in [5] and in test [6] was “inactive” throughout.

`CCCCCCCc1cc2ccccc2c2c(C(=O)OC)cc(C(=O)OC)n12`: the Potency result in test [1], in test [2], in test [3], in test [4], in test [5] and in test [6] was “inactive” in each case.

Regarding `COC(=O)N1C2CC3(C)C=C(C)OC1(C)C3c1ccccc12` (configuration not stated), the Potency result in test [1], in test [2], in test [3], in test [4], in test [5] and in test [6] was “inactive” throughout.

On to `COCCN1C=C2C(=O)C(C)(OC(=O)C3CCCC3)C(=O)C=C2C=C1c1ccsc1` (configuration not stated), for which the Potency entry in test [1], in test [2], in [3], in test [4], in test [5] and in test [6] was “inactive” throughout.

As to `CC(=O)OC[C@H]1O[C@H](CCON=C[C@@H](C)[C@H](OCc2ccccc2)C(C)C)C=C[C@@H]1OC(C)=O`, the Potency entry in [1], in test [2], in test [3], in test [4], in test [5] and in test [6] was “inactive” each time.

As to `C=CCNC(=O)N1C2=NC(C(=O)OC)=C(C(=O)OC)[C@@H]3N(C)c4ccccc4[C@]23C[C@H]1CO`, the Potency result in [1], in test [5] and in test [6] was “inactive” each time. Also, the Potency result was “inactive and 1.9 µM (active)” in [2]; “inactive and 1.69 µM (active)” in [3]; “inactive and 2.94 µM (active)” in test [4].

As to `CC(C)=CCN1C(=O)C2(CC(C)=C[C@@H](C)O2)c2c(Br)cccc21` (some centres not stated), the Potency result in [1], in test [2], in test [3], in test [4], in test [5] and in [6] was “inactive” in each case.

Consider `C=CCOC(=O)N[C@@H](c1cccc(OC)c1)[C@@H](C)C=CCC(=O)O`, for which the Potency entry in test [1], in test [2], in [3], in test [4], in test [5] and in test [6] was “inactive” throughout.

Consider `COC(=O)N1C(c2ccccc2)=Cc2ccccc2C1CC(C)=O` (configuration not stated), for which the Potency entry in test [1], in test [2], in [3], in test [4], in test [5] and in test [6] was “inactive” throughout.
